We go through 40 compounds from PubChem BioAssay (NCATS).

The structures appear in SMILES notation. Inconclusive results are not listed. A number with no mark means an inactive call. The source made the active and inactive calls. The call rests on the fitted dose curve; in most records, active means well fitted cell-killing curve with a large enough effect; inconclusive means small, poorly fitted or top-dose-only effect; inactive means flat fitted curve, though single readings scatter.
Potency means the concentration at half of the fitted maximal effect.

The test is described as follows: Quantitative highthroughput screen to assess conditional lethalithy of P12 Ichikawa cells grown in RPMI1640 with untreated serum (RPMI+s) (AID 1963881). Further: nearly all actives have a fitted effect of over 35% in size. The following applies: ATP luminescence, 48 h; Potency: viability; series mostly up to 45.8 µM; viability: at the top concentration. An excerpt:
Assay Provider: Jason Cantor Ph.D.
Department of Biochemistry
University of Wisconsin-Madison, Madison, WI, USA
Chemical screening studies have identified drug sensitivities across hundreds of cancer cell lines but most putative therapeutics fail to translate. Discovery and development of drug candidates in models that more accurately reflect nutrient levels in human blood is a major challenge. Here we performed high-throughput screens in conventional versus Human Plasma-Like Medium (HPLM) to identify compounds that were "missed" when screening using the artificial culture condition. Sets of conditional anticancer compounds spanned phases of clinical development and included non-oncology drugs were assessed. […] We also traced conditional phenotypes for several chemotherapeutics to availability of HPLM-specific metabolites and confirmed others for compounds whose reported targets are encoded by nonessential genes. Our findings establish generalizable strategies for exploiting conditional lethality in HPLM to reveal therapeutic candidates and mechanisms of action in cancer cells.
Described herein are the results of each viability screens against three cell lines: NOMO1 (an acute myeloid leukemia cell line); P12-Ichikawa (a T-cell acute lymphoblastic leukemia); and SEM (a B-cell ALL). Each assay was screened using 3 different cell culture media: homemade human plasma-Like medium with 10% dialyzed fetal bovine serum (HPLM+ds); RPMI1640 with 10% untreated FBS and 5mM glucose (RPMI+s); and RPMI1640 with 10% dialyzed fetal bovine serum and 5 mM glucose (RPMI+ds).
PROTOCOL TABLE (as described by Inglese J, Shamu CE and Guy RK. 2007)
SEQUENCE No. (e.g., 1, 2, 3, etc.); […] (e.g., Cells, Incubation, Reagent, etc.); VALUE and DESCRIPTION.
1; Cells; 5 uL; white, solid bottom 1536-well Greiner assay plate.
2; Compounds; 23 nL; Kalypsis pin tool (Wako USA) equipped with a 1536-well pin head to transfer to the assay plates.
3; Incubation; 48 hours; 37C incubation.
4; Reagent; 3 uL; CellTiter Glo (Promega).
5; Incubation; 5 min, room temperature
6; Detection; Luminescence, Viewlux PerkinElmer.
NOTES (numbers refer to Sequence numbers above)
1. Briefly, 5 ul of cell reagent was dispensed using a Multidrop Combi Dispenser. The NOMO1 and SEM cells were plated at 500 cells/well and the P12-Ichikawa line at 1000 cells/well.
2. After seeding the cells, 23 nL of MIPE 4.1 library compounds (in DMSO) were added to each plate using a Kalypsys 1536 Pintool dispenser. Bortezomib at final concentration of […] and DMSO were added to each plate as positive and negative controls respectively. For each screen, MIPE 4.1 compounds were added over an eleven-point concentration range […] in 3-fold dilutions.
3. Each plate was covered with a stainless steel gasketed lid to prevent evaporation and incubated for 48 hour at 37C, 95% relative humidity, and 5% CO2.
4-5. Three microliter CellTilter-GloTM luminescent substrate mix (Promega) reagent was added to the assay plate and incubated at room temperature for 5 min.
6. The luminescence signal was measured using a ViewLux (PerkinElmer) multiplate reader with a 2 second exposure time per plate. Data for each compound were normalized as percent viability such that measurements for DMSO and the empty well controls in each plate were defined as 100% and 0%, respectively.
For `CC[C@@]1(O)C(=O)OCc2c1cc1n(c2=O)Cc2cc3ccccc3nc2-1`, the Potency is 0.0235 µM (active).

Turning to `COC[C@H]1OC(=O)c2coc3c2[C@@]1(C)C1=C(C3=O)C2CCC(=O)[C@@]2(C)C[C@H]1OC(C)=O` (stereo not given in full), the “viability” value is 88%.

Turning to `COc1ccc2c(c1)[C@]13CCCCC1C(C2)N(C)CC3` (stereo not given in full), the “viability” value is 89.5%.

`O=P1(NCCCl)OCCCN1CCCl` (stereo not given): the “viability” value is 78.6%.

For the compound `CN(C)CCN(C)CCc1ccc(Cl)c(Cl)c1`, the “viability” value is 101%.

As for `CC[C@@H]1[C@@H](C)O[C@@](O)([C@@H](C)[C@H](O)[C@H](C)[C@H]2OC(=O)C=CC=C[C@@H](C)[C@@H]([C@@H](C)[C@@H](O)[C@H](C)[C@@]3(O)C[C@H](O[C@H]4C[C@H](O)[C@H](O)[C@H](C)O4)[C@H](CC)[C@@H](C)O3)OC(=O)C=CC=C[C@@H]2C)C[C@H]1O[C@H]1C[C@H](O)[C@H](O)[C@H](C)O1`, the Potency is 7.43 µM (active).

As for `Oc1ccc2c3c1O[C@H]1c4[nH]c5c(c4C[C@@]4(O)[C@@H](C2)N(CC2CC2)CC[C@]314)C[C@@]1(O)[C@H]2Cc3ccc(O)c4c3[C@@]1(CCN2CC1CC1)[C@H]5O4`, the “viability” value is 106%.

For `CCN1C[C@]2(OC(=O)c3ccccc3NC(C)=O)CC[C@H](OC)[C@@]34[C@H]5CC6[C@@H](OC)C[C@](O)(C(C[C@@H]23)[C@@H]14)[C@@]5(O)[C@@H]6OC`, the “viability” value is 103%.

Turning to `CC(C)(C)c1cc(C=C(C#N)C#N)cc(Br)c1O`, the “viability” value is 87%.

On to `CN(C)CCc1ccc(O)cc1`, for which the “viability” value is 112%.

Turning to `CC(=O)Nc1ccc(OC[C@](C)(O)C(=O)Nc2ccc([N+](=O)[O-])c(C(F)(F)F)c2)cc1`, the “viability” value was 98.3%.

With `O=C(O)c1nn(Cc2ccc(Cl)cc2Cl)c2ccccc12`, the “viability” value is 100%.

On to `C[C@@H]1O[C@@H](O[C@@H]2C=C3CC[C@@H]4[C@@H](CC[C@]5(C)[C@H](c6ccc(=O)oc6)CC[C@@]45O)[C@@]3(C)CC2)[C@H](O)[C@H](O)[C@H]1O`, for which the Potency is 0.0418 µM (active).

For `CCCC(C)(COC(N)=O)COC(=O)NC(C)C` (stereo not given), the “viability” value is 99.5%.

In the case of `CN1CCN(c2ccc([N+](=O)[O-])c3no[n+]([O-])c23)CC1`, the “viability” value is 102%.

Consider `C[C@]12CCC(=O)C(O)=C1CC[C@@H]1[C@H]3CCC(=O)[C@@]3(C)CC[C@@H]12`, for which the “viability” value was 99.2%.

Consider `CC(C)[C@H]1C(=O)N[C@H](CO)Cc2c[nH]c3cccc(c23)N1C`, for which the Potency is 0.372 µM (active).

`COc1ccc(C(CN(C)C)C2(O)CCCCC2)cc1` (stereo not given): the “viability” value was 109%.

On to `C[C@@H]1C[C@@H]([C@H](O)CC2CC(=O)NC(=O)C2)C(=O)[C@@H](C)C1`, for which the Potency was 0.264 µM (active).

For the compound `CC(C)c1cccc(C(C)C)c1O`, the “viability” value was 108%.

`O=S(=O)(F)Cc1ccccc1`: the “viability” value is 72.7%.

Turning to `O=P1(N(CCCl)CCCl)NCCCO1` (stereo not given), the Potency is 14.8 µM (active).

In the case of `CC(=O)OCC1=C(C(=O)O)N2C(=O)[C@@H](N)[C@@H]2SC1`, the Potency is 1.48 µM (active).

Take `O=C1C=CC[C@@H]2[C@H]3CCCN4CCC[C@@H](CN12)[C@@H]34`: the “viability” value was 98.4%.

Turning to `O=C(N[C@H]1CN2CCC1CC2)c1ccc(Cl)cc1`, the “viability” value was 87.4%.

Consider `CC(C)C[C@H](CN)CC(=O)O`, for which the “viability” value was 106%.

For `Cc1[nH]nc2ccc(-c3cncc(OC[C@@H](N)Cc4c[nH]c5ccccc45)c3)cc12`, the Potency was 1.48 µM (active).

`CC1=C2C[C@@H]3[C@@H](CC=C4C[C@@H](O)CC[C@@]43C)[C@@H]2CC[C@]12O[C@H]1C[C@H](C)CN[C@H]1[C@H]2C`: the “viability” value was 93.7%.

On to `C[C@]12CCC(=O)C=C1CC[C@@H]1[C@H]3CC[C@](C)(O)[C@@]3(C)CC[C@@H]12`, for which the “viability” value was 87.9% [at 92.2 µM].

With `C[C@](O)(COc1ccc(C#N)cc1)C(=O)Nc1ccc(C#N)c(C(F)(F)F)c1`, the “viability” value is 94.8%.

Regarding `C[C@@H]1[C@H](O)[C@@H](C)C=CC=CCCC=CC=CC=CC=C[C@H](O[C@H]2O[C@@H](C)[C@H](O)[C@@H](N)[C@@H]2O)CC2O[C@](O)(C[C@@H](O)[C@H](O)CC[C@@H](O)C[C@@H](O)C[C@@H](O)CC(=O)O[C@H]1C)C[C@H](O)[C@H]2C(=O)O`, the “viability” value was 96.1%.

In the case of `CC(C)N(CCNC(=O)CN1CCCC1=O)C(C)C`, the “viability” value is 100%.

For the compound `O=C1CC[C@@]2(O)[C@H]3Cc4ccc(O)c5c4[C@@]2(CCN3CC2CC2)[C@H]1O5`, the “viability” value was 112%.

On to `O=C(O)CNC(=O)c1c(O)c2ccccc2n(Cc2ccccc2)c1=O`, for which the “viability” value is 100%.

As to `COc1cc(OC)c(OC)cc1C=O`, the “viability” value was 111%.

Consider `c1ccc(CCCN2CCN(CCOC(c3ccccc3)c3ccccc3)CC2)cc1`, for which the Potency was 18.7 µM (active).

In the case of `NC1=NC(=O)N2CC12` (stereo not given), the Potency is 5.26 µM (active).

Turning to `CC1=C(O)C(=O)C=C2C1=CC=C1[C@@]2(C)CC[C@@]2(C)[C@@H]3C[C@](C)(C(=O)O)CC[C@]3(C)CC[C@]12C`, the Potency is 2.96 µM (active).

For the compound `C[C@@]12OC(=O)[C@]1([C@@H](O)[C@@H]1C=CCCC1)NC(=O)[C@H]2CCCl`, the Potency was 0.235 µM (active).

On to `CC(NC(C)(C)C)C(=O)c1cccc(Cl)c1` (stereo not given), for which the “viability” value was 86.8%.

A word on the viability: it is a read-out of living cells in per cent, often relative to untreated cells.
